# Laboratory results reported in paper PMC5540273 (PLoS ONE, 2017).
# What was measured:
# Conditions in all cases: concentration: 1 μM, replicates: in singlicate; n = 1
# HPK1 = system: HPK1
# HUNK = system: HUNK
# ICK = system: ICK
# IGF1R = system: IGF1R
# IKK-alpha = system: T1, IKK-alpha
# T1 construct: gene CHUK
# IKK-beta = system: T2, IKK-beta
# T2 construct: gene IKBKB
# IKK-epsilon = system: T3, IKK-epsilon
# T3 construct: gene IKBKE
# INSRR = system: INSRR
# INSR = system: INSR
# IRAK1 = system: IRAK1
# IRAK3 = system: IRAK3
# IRAK4 = system: IRAK4
# ITK = system: ITK
# [1] = system: JAK1(JH1domain-catalytic)
# [2] = system: JAK1(JH2domain-pseudokinase)
# [3] = system: JAK2(JH1domain-catalytic)
# [4] = system: JAK3(JH1domain-catalytic)
# JNK1 = system: T4, JNK1
# T4 construct: gene MAPK8
# JNK2 = system: T5, JNK2
# T5 construct: gene MAPK9
# JNK3 = system: T6, JNK3
# T6 construct: gene MAPK10
# 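Further: KINOMEscan kinase panel screen.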
smiles,measurement,setting,value
Cl.Nc1ncnc2occ(-c3ccc(NC(=O)Nc4cc(C(F)(F)F)ccc4F)cc3)c12 [SB-707548],%Inh,HPK1,85%
same,%Inh,HUNK,15%
same,%Inh,ICK,5%
same,%Inh,IGF1R,5%
same,%Inh,IKK-alpha,86%
same,%Inh,IKK-beta,35%
same,%Inh,IKK-epsilon,63%
same,%Inh,INSRR,0%
same,%Inh,INSR,23%
same,%Inh,IRAK1,35%
same,%Inh,IRAK3,0%
same,%Inh,IRAK4,3%
same,%Inh,ITK,9%
same,%Inh,[1],50%
same,%Inh,[2],7%
same,%Inh,[3],59%
same,%Inh,[4],23%
same,%Inh,JNK1,9%
same,%Inh,JNK2,94.9%
same,%Inh,JNK3,12%
O=c1cc(N2CCOCC2)nc2n(Cc3cccc(C(F)(F)F)c3)ccn12 [GSK2297543],%Inh,HPK1,20%
same,%Inh,HUNK,41%
same,%Inh,ICK,0%
same,%Inh,IGF1R,0%
same,%Inh,IKK-alpha,0%
same,%Inh,IKK-beta,0%
same,%Inh,IKK-epsilon,7%
same,%Inh,INSRR,0%
same,%Inh,INSR,14%
same,%Inh,IRAK1,0%
same,%Inh,IRAK3,0%
same,%Inh,IRAK4,0%
same,%Inh,ITK,9%
same,%Inh,[1],2%
same,%Inh,[2],0%
same,%Inh,[3],0%
same,%Inh,[4],0%
same,%Inh,JNK1,0%
same,%Inh,JNK2,10%
same,%Inh,JNK3,0%
Cc1c(Cn2c(C)nn3c(=O)cc(N4CCOC(C)C4)nc23)cccc1C(F)(F)F (centres unmarked) [GSK2344444],%Inh,HPK1,9%
same,%Inh,HUNK,0%
same,%Inh,ICK,0%
same,%Inh,IGF1R,7%
same,%Inh,IKK-alpha,12%
same,%Inh,IKK-beta,18%
same,%Inh,IKK-epsilon,5%
same,%Inh,INSRR,3%
same,%Inh,INSR,17%
same,%Inh,IRAK1,0%
same,%Inh,IRAK3,0%
same,%Inh,IRAK4,13%
same,%Inh,ITK,7%
same,%Inh,[1],2%
same,%Inh,[2],0%
same,%Inh,[3],19%
same,%Inh,[4],38%
same,%Inh,JNK1,0%
same,%Inh,JNK2,8%
same,%Inh,JNK3,2%
O=C(Nc1cccc(-c2nn3ncccc3c2-c2ccnc(Nc3cccc(C(F)(F)F)c3)n2)c1)c1c(F)cccc1F [GSK299495],%Inh,HPK1,35%
same,%Inh,HUNK,4%
same,%Inh,ICK,8%
same,%Inh,IGF1R,14%
same,%Inh,IKK-alpha,33%
same,%Inh,IKK-beta,17%
same,%Inh,IKK-epsilon,0%
same,%Inh,INSRR,0%
same,%Inh,INSR,0%
same,%Inh,IRAK1,38%
same,%Inh,IRAK3,0%
same,%Inh,IRAK4,21%
same,%Inh,ITK,23%
same,%Inh,[1],22%
same,%Inh,[2],0%
same,%Inh,[3],0%
same,%Inh,[4],0%
same,%Inh,JNK1,31%
same,%Inh,JNK2,27%
same,%Inh,JNK3,14%
N#Cc1c(N2CCOCC2)sc(-c2ccn[nH]2)c1-c1ccc(Cl)cc1,%Inh,HPK1,0%
same,%Inh,HUNK,16%
same,%Inh,ICK,24%
same,%Inh,IGF1R,0%
same,%Inh,IKK-alpha,10%
same,%Inh,IKK-beta,25%
same,%Inh,IKK-epsilon,0%
same,%Inh,INSRR,0%
same,%Inh,INSR,0%
same,%Inh,IRAK1,20%
same,%Inh,IRAK3,16%
same,%Inh,IRAK4,1%
same,%Inh,ITK,6%
same,%Inh,[1],0%
same,%Inh,[2],29%
same,%Inh,[3],22%
same,%Inh,[4],0%
same,%Inh,JNK1,40%
same,%Inh,JNK2,23%
same,%Inh,JNK3,43%
Cc1c2ccc(N(C)c3ccnc(Nc4cccc(S(N)(=O)=O)c4)n3)cc2nn1Cc1ccccc1.Cl.Cl [GW787226],%Inh,HPK1,76%
same,%Inh,HUNK,30%
same,%Inh,ICK,0%
same,%Inh,IGF1R,34%
same,%Inh,IKK-alpha,0%
same,%Inh,IKK-beta,0%
same,%Inh,IKK-epsilon,2%
same,%Inh,INSRR,58%
same,%Inh,INSR,25%
same,%Inh,IRAK1,0%
same,%Inh,IRAK3,36%
same,%Inh,IRAK4,0%
same,%Inh,ITK,0%
same,%Inh,[1],36%
same,%Inh,[2],26%
same,%Inh,[3],31%
same,%Inh,[4],0%
same,%Inh,JNK1,0%
same,%Inh,JNK2,0%
same,%Inh,JNK3,0%
O=C(NOCC1CC1)c1ccc(F)c(F)c1Nc1ccc(I)cc1Cl,%Inh,HPK1,12%
same,%Inh,HUNK,0%
same,%Inh,ICK,100%
same,%Inh,IGF1R,0%
same,%Inh,IKK-alpha,46%
same,%Inh,IKK-beta,35%
same,%Inh,IKK-epsilon,0%
same,%Inh,INSRR,0%
same,%Inh,INSR,0%
same,%Inh,IRAK1,0%
same,%Inh,IRAK3,0%
same,%Inh,IRAK4,0%
same,%Inh,ITK,0%
same,%Inh,[1],0%
same,%Inh,[2],0%
same,%Inh,[3],0%
same,%Inh,[4],0%
same,%Inh,JNK1,0%
same,%Inh,JNK2,0%
same,%Inh,JNK3,0%
